# Assay results reported in PubChem BioAssay (NCATS).
# Records with an inconclusive call do not appear. A call without a number means that no potency is given here. Calls of active or inactive are those of the source. Calls follow the shape of the dose curve; as a rule, active = well fitted inhibition curve with a large enough effect; inconclusive = small, poorly fitted or top-dose-only effect; inactive = flat fitted curve, though single readings scatter. Where a SMILES comes first, the peptide text is derived from it.
# Target: Calcium and integrin-binding protein 1 (Homo sapiens) (UniProt Q99828)
# Sequence (Q99828 whole entry, looked up): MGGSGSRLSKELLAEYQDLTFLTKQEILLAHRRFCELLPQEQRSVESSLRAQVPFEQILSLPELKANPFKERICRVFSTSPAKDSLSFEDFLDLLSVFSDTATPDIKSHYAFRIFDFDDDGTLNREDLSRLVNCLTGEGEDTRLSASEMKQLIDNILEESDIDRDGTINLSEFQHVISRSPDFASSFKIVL
# Experiment: Primary qHTS for Identification of Calcium Integrin Binding Protein 1 (CIB1) Competitor (AID 1508620); also: top concentration of the series differs between compounds
# Conditions: CIB1-GST / FITC-alphaIIb peptide fluorescence polarization; series mostly up to 57.7 µM
# Summary of the method: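 Fluorescence polarization competition: GST-tagged CIB1 (1 uM final) preincubated with compound 15 min at room temperature, then FITC-labelled alphaIIb peptide (100 nM final) added. After 15 min at room temperature, polarization read at Ex 480/Em 540.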
SMILES,Potency,"activity change, negative = inhibition"
CC1CCC2C(C)(C)C(O)CCC2(C)C12Cc1c(O)cc3c(c1O2)C(N)=NC3 (stereo not drawn),inactive,
CC1CCC2C(C)(C)CC(C)(CO)C2(O)C1C(=O)O (stereo not drawn),inactive,
COc1ccc2c(c1)O[C@H](O[C@@H]1O[C@H](CO)[C@@H](O)[C@H](O)[C@H]1O)C(=O)N2,inactive,
CC1(C)NC2N(C1=O)c1ccccc1C2(O)CC(C(=O)O)n1cnc2ccccc2c1=O (stereo not drawn),inactive,
C=C1CC2C3(C)C(OC(C)=O)CC(=O)OC(C)(C)C3C(O)C(OC(C)=O)C2(C)C2C(=O)OC(C)C(=O)C12C (stereo not drawn),inactive,
C#Cc1cnc2[nH]c(=O)n(C(CC)CC)c2n1,inactive,
CC1CCC2C(C)(C)C(O)CCC2(C)C12Cc1c(O)cc3c(c1O2)CN=C3N (stereo not drawn),inactive,
CC1OC(OC2C(CO)OC(OCC3OC(OC(=O)C45CCC(C)(C)CC4C4=CCC6C7(C)CCC(OC8OC(C(=O)O)C(O)C(OC9OC(CO)C(O)C(O)C9O)C8O)C(C)(C)C7CCC6(C)C4(C)CC5)C(O)C(O)C3O)C(O)C2O)C(O)C(O)C1O (stereo not drawn),,0.696% [at 12.4 µM] (inactive)
CC1(CO)CC[C@]2(C(=O)O[C@@H]3O[C@H](CO)[C@@H](O)[C@H](O)[C@H]3O)CC[C@]3(C)C(=CCC4[C@@]5(C)CC[C@H](O[C@@H]6O[C@H](C(=O)O)[C@@H](O)[C@H](O)[C@H]6O)C(C)(C)C5CC[C@]43C)C2C1 (stereo partly drawn),inactive,
C/C=C/C=C/C=C/C(=O)O[C@@H]1C=C(CO)C(O)(C(=O)O)[C@@]2(C)CCCC(C)(C)[C@H]12 (stereo partly drawn),inactive,
CC(C)CNC(=O)/C=C/CCCCc1ccc2c(c1)OCO2,inactive,
C[C@@H]1CC[C@]2(C(=O)O)CC[C@]3(C(=O)O)C(=CCC4[C@@]5(C)CC[C@H](O[C@@H]6O[C@@H](C)[C@H](O[C@@H]7O[C@H](CO)[C@@H](O)[C@H](O)[C@H]7O)[C@@H](O)[C@H]6O)C(C)(C)C5CC[C@]43C)C2[C@H]1C (stereo partly drawn),inactive,
O=C(OCC12OC1C=CC(OC(=O)c1ccccc1)C2O)c1ccccc1 (stereo not drawn),inactive,
CC1CCC23COC(=O)C2=CC(O)CC3C1(C)CCC1=CC(=O)OC1O (stereo not drawn),inactive,
CC(=O)N(O)CCCCCN1C(=O)CCC1=O,inactive,
C/C=C(/C)C(=O)O[C@H]1C=C(C)C[C@H](OC(=O)c2ccc(O)cc2)C2[C@](O)(C(C)C)CC[C@@]21C (stereo partly drawn),inactive,
NCCOCCOCCNC(=O)Cc1ccc(Nc2nc(NCc3ccc(F)cc3)nc(NCC3CCCCC3)n2)cc1,inactive,
C=C1CC[C@H]2[C@@H](/C=C(\C)C(=O)[C@@]3(OC(C)=O)C[C@H](C)[C@H](OC(C)=O)[C@@H]3[C@H]1OC(C)=O)C2(C)C,inactive,
CC1=CC(=O)CC(C)(C)C1CCC(C)OC1OC(COC(=O)c2cc(O)c(O)c(O)c2)C(O)C(O)C1O (stereo not drawn),inactive,

SMILES,Potency,"activity change, negative = inhibition"
CC(=O)N1c2ccccc2C2(O)CC3C(=O)NC(CC(C)C)C(=O)N3C12 (stereo not drawn),inactive,
CC1=C(CC(=O)O)c2cc(F)ccc2C1=Cc1ccc(S(C)(=O)=O)cc1,inactive,
CC(C)(O)C1=CCC23COC(C2)C(O)(C(=O)O)CCC13 (stereo not drawn),inactive,
C=C(C)[C@@H]1CC[C@](C)(O)[C@@H](OC(=O)c2ccccc2)C1,inactive,
C=CCc1ccc(O[C@@H]2O[C@H](CO)[C@@H](O)[C@H](O)[C@H]2O)c(OC)c1,inactive,
C[C@@H]1O[C@@H](O[C@H]2[C@H](OC(=O)[C@]34CCC(C)(C)C[C@H]3C3=CCC5[C@@]6(C)C[C@H](O)[C@H](O[C@@H]7O[C@H](CO[C@@H]8OC[C@H](O)[C@H](O)[C@H]8O)[C@@H](O)[C@H](O)[C@H]7O)C(C)(C)C6CC[C@@]5(C)[C@]3(C)C[C@H]4O)OC[C@@H](O)[C@@H]2O)[C@H](O)[C@H](O[C@@H]2OC[C@](O)(CO)[C@H]2O)[C@H]1O[C@@H]1OC[C@H](O)[C@H](O[C@@H]2OC[C@@H](O)[C@H](O)[C@H]2O)[C@H]1O (stereo partly drawn),,1.69% [at 12.4 µM] (inactive)
CC1(C)CC[C@]2(C(=O)O)CC[C@]3(C)C(=CCC4[C@@]5(C)CC[C@H](O[C@@H]6O[C@H](C(=O)O)[C@@H](O)[C@H](O)[C@H]6O)C(C)(CO)C5CC[C@]43C)C2C1 (stereo partly drawn),inactive,
Cn1c(=O)cc(N2CCCC(N)C2)n(Cc2ccccc2C#N)c1=O (stereo not drawn),inactive,
CC1(C)CC[C@]2(C(=O)O)CC[C@]3(C)C(=CCC4[C@@]5(C)C[C@H](O)[C@H](O[C@@H]6OC[C@H](O)[C@H](O)[C@H]6O)[C@@](C)(CO)C5CC[C@]43C)[C@@H]2C1 (stereo partly drawn),inactive,
C[C@@H](O)[C@H](N)C(=O)N1CCC[C@H]1C(=O)N1CCC[C@H]1C(=O)N[C@H](C(N)=O)[C@@H](C)O (H-TPPT-NH2),inactive,
COC1CCCC/C(C)=C/C2C=C(C)C(C)C3C(CC(C)C)NC(=O)C23C(=O)C1 (stereo not drawn),inactive,
C[C@@H]1C(=O)O[C@H]2[C@H]1CC[C@@]1(C)C(=O)C=C[C@](C)(O)[C@H]21,inactive,
COc1c2c(c(C)c3c1C(=O)OC3)OC1(C)CC(O)C3(O)C(C)(C)OC(=O)CCC3(C)C1C2 (stereo not drawn),inactive,
O=C(O)c1cc(O[C@@H]2O[C@H](CO[C@@H]3OC[C@@H](O)[C@H](O)[C@H]3O)[C@@H](O)[C@H](O)[C@H]2O)c2ccccc2c1O,inactive,
CCC(C)/C=C(C)/C=C/C1=CC2=C(Cl)C(=O)C(C)(OC(C)=O)C(=O)C2=CN1CCCC(=O)O (stereo not drawn),inactive,
CC(=O)Oc1cc2c(s1)CCN([C@H](C(=O)C1CC1)c1ccccc1F)C2,inactive,
C=C(C)[C@@H](C)[C@H]1O[C@]23C[C@]4(CO2)C(CCC2[C@@]5(C)CC[C@H](O[C@@H]6OC[C@H](O)[C@H](O[C@@H]7O[C@H](CO)[C@@H](O)[C@H](O)[C@H]7O)[C@H]6O[C@@H]6O[C@@H](CO)[C@H](O)[C@H]6O)C(C)(C)C5CC[C@]24C)C3[C@@](C)(O)[C@@H]1OC(C)=O (stereo partly drawn),inactive,
C=C1CCC2C(C)(CO[C@@H]3O[C@H](CO)[C@@H](O)[C@H](O)[C@H]3O)C(O)CCC2(C)C1C(=O)CC1=CCOC1=O (stereo partly drawn),inactive,
Nc1nonc1C(=Nc1ccc(F)c(Cl)c1)NO,inactive,
